High-throughput results from PubChem.
MARV entry inh: inhibitors of Marburg virus binding or cell entry | Potency, µM (series often up to 37.8 µM), usual class: inhibitors | 1.8% of 300,000 active | Marburg virus pseudotyped entry inhibition, cell reporter; calls by dose curve; tested in HEK293 cells
LASV entry inh: blocks Lassa virus binding to or entry into cells; Lassa virus pseudotype entry inhibition, cell reporter; AID 540256; Potency, µM (titrated, usually from 37.9 µM), usual class: inhibitors; 1.2% of 300,000 active; calls by dose curve; tested in HEK293 cells; also: nearly all actives have a fitted effect of over 50% in size
HCMV inh: blocks human cytomegalovirus replication. HFF cells, HCMV-luciferase reporter, 72 h; stronger effect = lower value. activity change, negative = inhibition, % at 57.5 µM. 4.5% of 410,000 active; in the data active = activity change below about -60%; inconclusive = no clear call, values can overlap the other calls; inactive = above about -39%
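Screen run at 2 compound doses on HFFs infected with reporter HCMV, MOI 1 PFU/cell. Luciferase activity from cell lysates at 72 h post infection gave inhibition relative to buffer-only and Salinomycin wells.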
FMDV antiviral: foot and mouth disease virus antiviral activity. Potency, µM (series often up to 57.9 µM), actives largely listed as inhibitors. AID 1159524. 1.2% of 410,000 active. FMDV antiviral cell-based qHTS; calls by dose curve; tested in HEK293T cells; also: read-out not given here; nearly all actives have a fitted effect of over 45% in size
A number is an active result; i = inactive; ? = inconclusive; nt = not tested or not shown. Compounds with a hit are over-represented: about 6.2% of the library has one in this group of screens.

SMILES	MARV entry inh	LASV entry inh	HCMV inh	FMDV antiviral
CC(C)(C)OC(=O)[C@H](CCCCN)NC(=O)c1nc[nH]c1C(=O)N[C@@H](CCCCN)C(=O)OC(C)(C)C	nt	nt	i	i
S=C(NCc1ccco1)N1CCN(c2nc(-c3ccccc3)cs2)CC1	i	i	?	i
Cc1cc(C)cc(NC(=O)N2CCN(c3cc(-c4noc(C)n4)ccc3C)CC2)c1	nt	i	?	i
CC[N@+]1(C)CCC[C@H](OC(=O)C(O)(c2ccccc2)c2ccccc2)C1	i	nt	nt	nt
Cc1ccc2c(CC(=O)OCc3nc(N)nc(Nc4ccccc4C)n3)coc2c1	15µM	i	i	i
COc1ccc(-c2csc3ncnc(N4CCN(c5ccccc5)CC4)c23)cc1	?	?	i	18µM
Cc1ccc(C2C(C#N)=C(N)Oc3cc(N)ccc32)cc1 (stereo unspecified)	nt	nt	i	i
CCOC(=O)Cc1csc(NC(=O)c2ccc(N3CCOCC3)cc2[N+](=O)[O-])n1	nt	nt	i	18µM
Cc1cc(-c2csc(N)n2)c(C)n1CCc1ccccc1	?	i	i	11µM
Cc1ccc(C(C(=O)NCc2ccco2)N(C(=O)CNC(=O)c2cccs2)c2c(C)cc(C)cc2C)cc1 (stereo unspecified)	?	?	-78.4	i
CC(C)OC(=O)N(C)C[C@@H]1OCc2cnnn2CCCC(=O)N([C@H](C)CO)C[C@@H]1C	nt	nt	i	i
COc1ccc(Cn2nnnc2C(c2ccc(F)cc2)N2CCN(C3CCCC3)CC2)cc1 (stereo unspecified)	10µM	?	i	i
Cc1cc(-n2c(C)cc(C(=O)CSc3ncnc4ccccc34)c2C)no1	9.2µM	?	-78	13µM
COc1ccc2cc(C(=O)CS(=O)(=O)c3ccc(Cl)cc3)c(=O)oc2c1	nt	nt	i	nt
CC(=O)c1ccc(NS(=O)(=O)c2ccc(-n3cccn3)cc2)cc1	nt	i	i	i
CCOC(=O)NC(Nc1sc2c(c1C(=O)OC)CCN(C)C2)(C(F)(F)F)C(F)(F)F	i	i	i	i
CCn1c(N2CCN(S(=O)(=O)c3ccc(OC)cc3)CC2)nc2ccccc21	?	8.9µM	i	?
COc1ccc(CN2Cc3ccccc3OC(c3ccccc3OC)C2)cc1O (stereo unspecified)	nt	nt	nt	i
Cc1cc(C(=O)CSc2nnc(N)s2)c(C)n1Cc1cccs1	1.6µM	0.35µM	i	i
O=c1[nH]c(=O)n(-c2cccc3ccccc23)c(O)c1C=NCc1ccc2c(c1)OCO2	i	i	-108	?
CC(C)c1ccccc1NC(=O)C(Cc1c[nH]c2ccccc12)NC(=O)OC(C)(C)C (stereo unspecified)	?	?	i	i
CCC1CCCCN1CCCNC(=O)c1ccc2c(c1)N(Cc1cccc(C)c1)C(=O)c1ccccc1S2(=O)=O (stereo unspecified)	?	?	-64.5	i
CCCCNC(=O)c1nc2cc(C)c(C)cc2nc1-c1ccc2c(c1)OCO2	nt	nt	i	nt
CCN(CC(=O)Nc1c(C(=O)OC)[nH]c2ccccc12)c1ccc2c(c1)OCO2	6.51µM	i	i	i
CCOc1ccc(C(=O)NCCc2sc(-c3ccc(F)cc3)nc2C)cc1	nt	?	i	i
SMILES	MARV entry inh	LASV entry inh	HCMV inh	FMDV antiviral
CCOC(=O)N1CCN(Cc2nc3cc(NC(=O)c4cccc(C)c4)ccc3n2C(C)C)CC1	?	i	-94	?
N#Cc1ccccc1/C=N/Nc1nc(-c2ccccc2)c2cc(Cl)ccc2n1	?	i	?	?
COC(=O)c1ccc2nc(Nc3nc4ccc(F)cc4s3)sc2c1	0.79µM	6.3µM	-85	?
CCn1nc(C)cc1-c1nnc(Sc2ncc([N+](=O)[O-])s2)n1C	nt	nt	-96	28µM
CC(=NNC(=S)N1CCCCC1)c1ccccn1	nt	nt	-98	?
O=C(NNc1c2ccccc2nc2ccccc12)c1ccccc1O	?	?	i	i
CC(C)(CS(=O)(=O)[O-])NC(=O)CC[N+](C)(C)CCO	2.82µM	i	i	i
Cc1ccc(N2C(=O)CSC23C(=O)N(CC(=O)Nc2ccccc2F)c2ccccc23)cc1C (stereo unspecified)	nt	i	i	i
CCN(CC)CCCN(c1ccccc1)C1Cc2ccccc2C1	6.51µM	?	i	nt
CCOc1ccc(OCCC(=O)OCC(=O)NCCc2ccc(S(N)(=O)=O)cc2)cc1	nt	nt	-73	i
Clc1ccc2[nH]c3c(N4CCC5(CC4)OCCO5)ncnc3c2c1	10µM	10µM	nt	?
CCOc1ccccc1CNC(=O)c1sc2ncccc2c1-n1cccc1	nt	i	i	i
COc1ccc(OC)c(CN2CCCC(C(=O)c3ccccc3SC)C2)c1 (stereo unspecified)	2.5µM	?	-63	?
